# From publication PMC4336329 (PLoS ONE, 2015)
# Out of some 310,000 compounds screened, about 14,000 (4.5%) showed an effect of 50% or more. The effect is printed as a negative number. The sample as a whole holds a higher share of strong results than the screen did.
# Target: human ether-à-go-go-related gene (hERG) potassium channel (human, UniProt Q12809)
# Assay: primary screen, population patch clamp on CHO cells stably expressing hERG; higher = less effect of the substance
# 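Also: peak tail current of the secondary pulse compared with the same well before compound.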
# Chain of human ether-à-go-go-related gene (hERG) potassium channel (Q12809 whole entry, looked up): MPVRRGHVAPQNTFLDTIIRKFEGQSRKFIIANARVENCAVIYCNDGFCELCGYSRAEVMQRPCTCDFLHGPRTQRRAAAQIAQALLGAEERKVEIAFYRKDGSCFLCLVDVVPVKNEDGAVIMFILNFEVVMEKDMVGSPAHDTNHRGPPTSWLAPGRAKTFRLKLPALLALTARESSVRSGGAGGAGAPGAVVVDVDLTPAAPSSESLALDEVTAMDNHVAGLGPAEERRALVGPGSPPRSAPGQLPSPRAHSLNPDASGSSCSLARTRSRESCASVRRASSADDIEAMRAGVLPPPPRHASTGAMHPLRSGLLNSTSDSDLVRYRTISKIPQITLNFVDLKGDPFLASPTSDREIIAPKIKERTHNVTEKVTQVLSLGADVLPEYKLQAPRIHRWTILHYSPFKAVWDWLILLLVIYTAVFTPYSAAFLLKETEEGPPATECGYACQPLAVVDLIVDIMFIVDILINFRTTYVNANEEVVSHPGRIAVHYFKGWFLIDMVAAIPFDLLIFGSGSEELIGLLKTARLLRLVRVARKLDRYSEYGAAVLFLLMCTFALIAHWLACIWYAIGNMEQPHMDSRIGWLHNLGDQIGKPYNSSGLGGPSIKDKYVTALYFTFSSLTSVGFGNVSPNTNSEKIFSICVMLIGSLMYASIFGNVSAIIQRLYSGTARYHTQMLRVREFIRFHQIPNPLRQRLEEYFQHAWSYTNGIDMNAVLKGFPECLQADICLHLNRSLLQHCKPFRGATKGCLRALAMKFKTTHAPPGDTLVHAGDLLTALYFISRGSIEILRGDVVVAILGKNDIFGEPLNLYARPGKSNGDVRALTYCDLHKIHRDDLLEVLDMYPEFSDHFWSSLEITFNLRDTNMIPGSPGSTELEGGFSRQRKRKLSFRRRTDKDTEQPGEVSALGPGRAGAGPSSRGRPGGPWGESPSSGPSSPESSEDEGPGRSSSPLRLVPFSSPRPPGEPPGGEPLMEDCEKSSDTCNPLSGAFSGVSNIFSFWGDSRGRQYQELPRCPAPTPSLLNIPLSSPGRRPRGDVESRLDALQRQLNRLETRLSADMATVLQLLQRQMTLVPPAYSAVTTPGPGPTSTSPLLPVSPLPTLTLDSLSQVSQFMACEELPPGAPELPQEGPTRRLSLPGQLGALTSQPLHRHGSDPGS
row,SMILES,"hERG current change (%, negative = inhibition) at 10uM"
1,Cc1ccccc1OCC(=O)OCC(=O)Nc1ccc(N2CCOCC2)cc1,9.51%
2,O=C(c1ccccc1F)N1CCN(c2ccc([N+](=O)[O-])c(NCC3CCCO3)c2)CC1 (stereo not drawn),-80.8%
3,Cc1cccc(C)c1OCC(=O)Nc1cccc(S(=O)(=O)N2CCCC2)c1,3.77%
4,O=c1n(-c2cccc(Cl)c2)c(=O)n2n1CCC2,-6.81%
5,CCCn1c(N)c(N(CCOC)C(=O)c2cccc(S(=O)(=O)N3CCCc4ccccc43)c2)c(=O)[nH]c1=O,3.29%
6,O=C(O)C(=O)O.c1ccc(-c2ccccc2OCCOCCN2CCOCC2)cc1,6.15%
7,CC1CCN(CC(CS(=O)(=O)c2ccc([N+](=O)[O-])cc2)N2CCC(C)CC2)CC1 (stereo not drawn),-62.1%
8,Cc1cc(=O)n2c3ccccc3n(CC(O)CN3CCCCC3)c2c1C#N (stereo not drawn),-53.2%
9,O=S(=O)(CCSc1nc2ccccc2o1)c1nc2ccccc2s1,-5.57%
10,Cc1cccc(N(Cc2ccccc2)C(=O)c2cc(S(=O)(=O)N3CCOCC3)ccc2Cl)c1,-13.3%
11,CCOC(=O)C1(Cc2ccccc2C)CCCN(Cc2ccc(NC(C)=O)cc2)C1 (stereo not drawn),11.5%
12,Clc1ccc(OCCN2CCCCC2)cc1Cl.O=C(O)C(=O)O,-42.1%
13,COc1ccc(C(=O)OCC(=O)c2cc(C)n(CC3CCCO3)c2C)cc1[N+](=O)[O-] (stereo not drawn),-42.9%
14,COc1ccccc1CN1CC(C(=O)N2CCCCCCC2)CCC1=O (stereo not drawn),3.22%
15,CCN(CC(=O)NCc1ccc(F)cc1)CC(=O)Nc1ccccc1-c1ccccc1,-16%
16,COCCN1Cc2cccc(C(=O)Nc3cccnc3)c2C1=O,-32.6%
17,COc1ccc(C(=O)C2CCCN(Cc3ccc(Sc4nncn4C)o3)C2)cc1F (stereo not drawn),-15.4%
18,Cc1ccc(C(CNS(=O)(=O)c2ccc([N+](=O)[O-])cc2)N2CCN(C)CC2)cc1 (stereo not drawn),-66.8%
19,O=C(O)C1C2CCC(C2)C1C(=O)NCc1ccccn1 (stereo not drawn),16.1%
20,Cc1oc2c(CN3CCCCC3C)c(O)ccc2c(=O)c1-c1ccc(Br)cc1 (stereo not drawn),-50.9%
21,Cc1cccc(C2c3[nH]c4ccccc4c3CCN2C(=O)Cc2n[nH]c(C)n2)n1 (stereo not drawn),5.57%
22,CC(=O)Nc1c(C)nn(C(C)=O)c1C,16.4%
23,Cc1ccc(CNCc2ccc3c(c2)OCO3)cc1,-0.503%
24,Cc1cc(C)n(-c2ccc(C(=O)N3CCC(CO)(Cc4ccccc4)CC3)cc2)n1,9.21%
